Screens (PubChem BioAssay)
An excerpt weighted towards active compounds, which were near 19% of everything screened.
TDP1 cell noCPT: qHTS for Inhibitors of human tyrosyl-DNA phosphodiesterase 1 (TDP1): qHTS in cells in absence of CPT; AID 686978, 2013; DT40 Tdp1-/- hTDP1 cells, no CPT, ATP luminescence, 48 h; actives 15% (n = 420,000); Potency, µM (highest dose often 46.2 µM), for inactives: top-dose activity change, negative = growth inhibition, actives largely listed as inhibitors; note: potency is the fitted concentration of half-maximal effect; % is set by controls: 0 for no effect and ±100 for the full control effect; nearly all actives have a fitted effect of over 55% in size
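Readout: luminescence from CellTiter-Glo after 30 min in the dark at RT. Cells: DT40 Tdp1-/- with stable hTDP1, 400/well. Exposure: compounds alone, ≥48 hr, 37 °C.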
HepG2 tox-1: qHTS for Inhibitors of TGF-b: Cytotox Counterscreen; HepG2 CAGA-GFP viability, ATP luminescence, 18 h; Potency, µM (titrated, usually from 46.1 µM), for inactives: at the highest dose activity change, negative = cytotoxicity, most hits filed as cytotoxic; actives 0.76% (n = 410,000); AID 588856, 2011; note: potency is the fitted concentration of half-maximal effect
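HepG2 CAGA-GFP cells (1000/well, DMEM with 1% FBS) received compound, then TGF-beta at 500 pg/mL final, and were incubated 18 hours at 37 degrees C. Viability was read by CellTiter-Glo luminescence. Media-only wells were set as complete cell-killing and DMSO as no toxicity.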
TDP1 block: qHTS Assay for Inhibitors of Tyrosyl-DNA Phosphodiesterase (TDP1). Tyrosyl-DNA phosphodiesterase 1 (Homo sapiens), Q9NUW8. recombinant TDP1, AlphaScreen DNA substrate cleavage. Potency, µM (top dose mostly 130 µM), inactives show top-dose activity change, negative = inhibition, most hits filed as inhibitors. actives 0.28% (n = 350,000); note: potency is the fitted concentration of half-maximal effect; % is set by controls: 0 for no effect and ±100 for the full control effect; nearly all actives have a fitted effect of over 40% in size
Target sequence (Q9NUW8 whole entry, looked up): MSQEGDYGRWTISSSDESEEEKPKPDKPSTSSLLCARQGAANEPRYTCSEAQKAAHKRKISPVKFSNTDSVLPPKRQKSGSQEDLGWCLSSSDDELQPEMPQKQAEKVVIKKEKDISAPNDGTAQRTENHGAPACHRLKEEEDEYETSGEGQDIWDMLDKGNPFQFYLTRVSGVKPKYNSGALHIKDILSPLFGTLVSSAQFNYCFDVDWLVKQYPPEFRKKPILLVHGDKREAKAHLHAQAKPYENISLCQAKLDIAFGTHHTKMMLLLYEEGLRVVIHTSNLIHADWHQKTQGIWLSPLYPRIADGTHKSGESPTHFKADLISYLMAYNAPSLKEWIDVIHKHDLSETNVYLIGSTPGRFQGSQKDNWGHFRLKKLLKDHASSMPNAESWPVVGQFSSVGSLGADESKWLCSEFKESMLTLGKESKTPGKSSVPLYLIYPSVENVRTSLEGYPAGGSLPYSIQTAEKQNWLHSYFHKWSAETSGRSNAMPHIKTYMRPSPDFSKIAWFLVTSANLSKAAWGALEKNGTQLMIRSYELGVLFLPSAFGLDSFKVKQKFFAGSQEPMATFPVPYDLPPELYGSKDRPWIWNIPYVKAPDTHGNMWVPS
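AlphaScreen read-out: signal falls as enzyme removes the 3' tyrosine-FITC from a 5'-biotinylated DNA oligo (15 nM, 5 min, RT). Enzyme was E. coli-made recombinant Tdp1 at 1 nM, exposed to compound for 15 min beforehand; beads 10 ug/ml, 10 min.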
IL-1B inflam inh: qHTS for Inhibitors of Inflammasome Signaling: IL-1-beta AlphaLISA Primary Screen. THP-1 LPS/ATP IL-1B secretion, AlphaLISA, 16 h; stronger effect = lower value. activity change, % at 57.5 µM. actives 4.7% (n = 360,000). AID 743279, 2014; in the data active = activity change below about -50%; inconclusive = mostly about -30% to -49%; note: % is set by controls: 0 for no effect and ±100 for the full control effect
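THP-1 cells pretreated 1 hr with compounds (up to 57.5 uM final), then stimulated with LPS (250 ng/mL final) plus ATP (1.25 mM final); secreted IL-1B measured by AlphaLISA after 16 hr, decreased signal indicating inhibition.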
TDP1 cell CPT: qHTS for Inhibitors of human tyrosyl-DNA phosphodiesterase 1 (TDP1): qHTS in cells in presence of CPT | chicken DT40 Tdp1-/-;hTDP1 cells + 20 nM CPT, ATP luminescence, 48 h | Potency, µM (titrated, usually from 46.2 µM), for the others: top-dose activity change, negative = growth inhibition, most hits filed as inhibitors | actives 12% (n = 420,000) | AID 686979, 2013; note: potency is the fitted concentration of half-maximal effect; % is set by controls: 0 for no effect and ±100 for the full control effect; nearly all actives have a fitted effect of over 55% in size
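Cell growth measured by CellTiter-Glo luminescence after a minimum 48 h, 37 C compound exposure with 20 nM CPT in Tdp1-knockout DT40 cells stably expressing hTDP1, seeded 400/well; qHTS titration format.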
TGFb SMAD3 inh: qHTS for Inhibitors of TGF-b; Potency, µM (doses to about 46.1 µM), without a hit: at the highest dose activity, negative = inhibition, actives largely listed as inhibitors; HepG2 CAGA-GFP TGF-b/SMAD3 reporter, GFP fluorescence, 18 h; TGF-beta stimulated, 500 pg/mL final; actives 1.2% (n = 410,000); note: potency is the fitted concentration of half-maximal effect; % is set by controls: 0 for no effect and ±100 for the full control effect; nearly all actives have a fitted effect of over 65% in size
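Read-out: total well GFP (ex488/em500-530) summed from mean per-cell fluorescence. Cells: HEPG2 CAGA-GFP, 1% FBS DMEM, 18 h at 37 degrees C with 500 pg/mL final TGF-beta. Unstimulated wells served as the full-inhibition control; stimulated DMSO wells = 0%.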
TGFb CAGA inh: qHTS for Inhibitors of TGF-b: Confirmation of Cherry Picks; shares compounds with TGFb SMAD3 inh; HepG2 CAGA-GFP TGF-b reporter, GFP fluorescence, 18 h; cells stimulated with TGF-beta, 500 pg/mL; Potency, µM (top dose mostly 46.1 µM), without a hit: at the top dose activity, negative = inhibition, actives largely listed as inhibitors; actives 63% (n = 1,600); note: potency is the fitted concentration of half-maximal effect; % is set by controls: 0 for no effect and ±100 for the full control effect; nearly all actives have a fitted effect of over 65% in size
HepG2 tox-2: qHTS for Inhibitors of TGF-b: Cytotox Counterscreen for Cherry Picks; Potency, µM (series often up to 46.1 µM), for the others: top-dose activity, negative = cytotoxicity, most hits filed as inhibitors; actives 27% (n = 1,600); HepG2 CAGA-GFP viability, ATP luminescence, 18 h; cells stimulated with TGF-beta, 500 pg/mL; shares compounds with TGFb SMAD3 inh; note: potency is the fitted concentration of half-maximal effect; % is set by controls: 0 for no effect and ±100 for the full control effect; nearly all actives have a fitted effect of over 70% in size
CCL64 TGFb inh: qHTS for Inhibitors of TGF-b: CCL64 Cells Orthogonal Assay for Cherry Picks. CCL64 CAGA-GFP reporter, TGF-b stimulated, GFP fluorescence, 18 h. Potency, µM (series often up to 46.1 µM), without a hit: at the highest dose activity, negative = inhibition, most hits filed as inhibitors. actives 41% (n = 1,600). shares compounds with TGFb SMAD3 inh. AID 720536, 2013; note: potency is the fitted concentration of half-maximal effect; nearly all actives have a fitted effect of over 65% in size
TGFb COP inh: qHTS for Inhibitors of TGF-b: Hit Validation in HepG2 Cells using COP promoter; shares compounds with TGFb SMAD3 inh; HepG2 COP-GFP TGF-b reporter, GFP fluorescence, 18 h; cells stimulated by added recombinant TGF-beta; Potency, µM (doses to about 46.1 µM), inactives show at the top dose activity, negative = inhibition, hits mostly inhibitors; actives 3% (n = 1,600); AID 720537, 2013; note: potency is the fitted concentration of half-maximal effect; nearly all actives have a fitted effect of over 70% in size
An asterisk follows results filed as active; [ ] = another dose, or the depositor's remark. Unless noted, calls come from the whole dose curve; as a rule, active = well fitted curve in the direction sought with a large enough effect; inconclusive = small, poorly fitted or top-dose-only effect, or another doubt; inactive = no such curve, though single readings can be large; an effect the other way counts as inactive or inconclusive.

What do the screens show for `CCOc1cccc(NC(=O)CSc2ncc(-c3ccccc3)[nH]2)c1`?
TDP1 cell noCPT: inconclusive; HepG2 tox-1: -23%; TDP1 block: 10%; TDP1 cell CPT: inconclusive; TGFb SMAD3 inh: -12%

Results for COc1cc(C2Oc3ccccc3C=C2[N+](=O)[O-])cc(OC)c1OC (centres undefined) ?
TDP1 cell noCPT: 2.6µM*; HepG2 tox-1: 5.6µM*; TDP1 block: 6%; IL-1B inflam inh: -104*; TDP1 cell CPT: 3.3µM*; TGFb SMAD3 inh: 3.2µM*; TGFb CAGA inh: 21µM*; HepG2 tox-2: 18µM*; CCL64 TGFb inh: 4.1µM*; TGFb COP inh: inconclusive

Results for O=C(NC(c1ccccc1)c1ccc2ccccc2n1)C1CCN(CCOc2ccc(Cl)cc2)CC1 (centres undefined) ?
TDP1 cell noCPT: 16µM*; HepG2 tox-1: 11µM*; IL-1B inflam inh: -100*; TDP1 cell CPT: 23µM*; TGFb SMAD3 inh: 7.1µM*; TGFb CAGA inh: 6.5µM*; HepG2 tox-2: 5.2µM*; CCL64 TGFb inh: 3.7µM*; TGFb COP inh: inconclusive

What do the screens show for `Cc1cc(C)cc(C(=O)NC(=S)Nc2ccc(Cc3ccncc3)cc2)c1`?
TDP1 cell noCPT: 29µM*; HepG2 tox-1: -25%; TDP1 block: 5%; IL-1B inflam inh: inconclusive; TDP1 cell CPT: inconclusive; TGFb SMAD3 inh: 7.1µM*; TGFb CAGA inh: 13µM*; HepG2 tox-2: inconclusive; CCL64 TGFb inh: -24%; TGFb COP inh: 15%

Results for COC(=O)CCS(=O)(=O)c1nc(-c2ccccc2)cc(C(F)(F)F)n1 ?
TDP1 cell noCPT: 2.3µM*; HepG2 tox-1: 14µM*; TDP1 block: 2%; IL-1B inflam inh: -105*; TDP1 cell CPT: 3.3µM*; TGFb SMAD3 inh: 5µM*; TGFb CAGA inh: 4.6µM*; HepG2 tox-2: 15µM*; CCL64 TGFb inh: 2.1µM*; TGFb COP inh: inconclusive

Results for CCc1ccc(OCc2cccc(C(=O)N/N=C\c3cnn(C)c3C)c2)cc1 ?
TDP1 cell noCPT: 20%; HepG2 tox-1: -13%; TDP1 block: 0%; IL-1B inflam inh: 6; TDP1 cell CPT: -26%; TGFb SMAD3 inh: -5%

What do the screens show for `COc1ccc(Cc2nc(-c3ccccc3)no2)cc1`?
TDP1 cell noCPT: -16%; HepG2 tox-1: -12%; TDP1 block: inconclusive; IL-1B inflam inh: 37; TDP1 cell CPT: -12%; TGFb SMAD3 inh: -17%

What do the screens show for `O=S(=O)(/C(=C/c1ccc(C(F)(F)F)cc1)c1nc2ccccc2[nH]1)c1ccccc1`?
TDP1 cell noCPT: 2.9µM*; HepG2 tox-1: 7.9µM*; TDP1 block: 8%; IL-1B inflam inh: -104*; TDP1 cell CPT: 2.6µM*; TGFb SMAD3 inh: 5µM*; TGFb CAGA inh: 2.9µM*; HepG2 tox-2: 2.6µM*; CCL64 TGFb inh: 1.8µM*; TGFb COP inh: inconclusive

Results for Cn1c(C(=O)N2CCCC(C(=O)NCCCSC3CCCCC3)C2)cc2sccc21 (centres undefined) ?
TDP1 cell noCPT: -79%; HepG2 tox-1: -16%; TDP1 block: 8%; IL-1B inflam inh: -11; TDP1 cell CPT: inconclusive; TGFb SMAD3 inh: 13µM*; TGFb CAGA inh: inconclusive; HepG2 tox-2: inconclusive; CCL64 TGFb inh: inconclusive; TGFb COP inh: 30%

What do the screens show for `Cc1ccc(CNc2nc(NCc3ccccc3)nc3ccsc23)c(C)c1`?
TDP1 cell noCPT: inconclusive; HepG2 tox-1: -116%; IL-1B inflam inh: -88*; TDP1 cell CPT: 9.2µM*; TGFb SMAD3 inh: 5µM*; TGFb CAGA inh: inconclusive; HepG2 tox-2: inconclusive; CCL64 TGFb inh: 15µM*; TGFb COP inh: inconclusive

Results for N=c1c(C(=O)NCc2ccco2)cc2c(=O)n3ccccc3nc2n1Cc1ccccc1 ?
TDP1 cell noCPT: inconclusive; HepG2 tox-1: -13%; TDP1 block: 10%; IL-1B inflam inh: 42; TDP1 cell CPT: inconclusive; TGFb SMAD3 inh: -4%

What do the screens show for `CCCn1c(C(C)Nc2nc(-c3ccc(C)cc3)cs2)nc2ccccc21` (centres undefined)?
TDP1 cell noCPT: inconclusive; HepG2 tox-1: -16%; IL-1B inflam inh: 9; TDP1 cell CPT: inconclusive; TGFb SMAD3 inh: 11µM*; TGFb CAGA inh: inconclusive; HepG2 tox-2: inconclusive; CCL64 TGFb inh: inconclusive; TGFb COP inh: 43%

What do the screens show for `Cc1ccc(NC(=O)N2CCC(CN3CCCCC3)CC2)c(Cl)c1`?
TDP1 cell noCPT: -24%; HepG2 tox-1: -1%; TDP1 block: 4%; TDP1 cell CPT: -1%; TGFb SMAD3 inh: -3%

What do the screens show for `COC(C(=O)Nc1ccnn1C1CCN(Cc2nccs2)CC1)c1ccccc1` (centres undefined)?
TDP1 cell noCPT: -11%; HepG2 tox-1: -3%; TDP1 block: 4%[56.1 µM]; IL-1B inflam inh: 0; TDP1 cell CPT: -6%; TGFb SMAD3 inh: 0%
